# Counter-ions that a name gives are not always drawn.
# Columns and labels:
# Conditions in all cases: 20 µM; incubation time: 27 h, anaerobic, 37 °C;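 for the amine columns active = adjusted P below 0.05 in both replicates with a change the same way and a mean fold change under 0.8 or over 1.25; inactive = the rest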
# [1] = test system: Clostridium sporogenes DSM 1664; assay: growth (OD595) fold change vs plate DMSO controls (fold change (ratio)); higher = more growth
# Procedure, shortened: (§1)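 Growth is the fold change relative to the median of plate DMSO controls. Readings came from anaerobic mGAM cultures in 96-well plates grown for 27 h at 37 °C and read at 595 nm. They were blank-subtracted, corrected for compound background with 20 µM compound solutions in water, and converted to OD with a calibration factor of 5. Values are means of 2 biological replicates, and fold changes above 1.5 were set to NA.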
# Escherichia coli IAI1 [2] = assay: as above
# Procedure, shortened: as §1
# [3] = test system: Klebsiella aerogenes DSM 30053; assay: as above
# Procedure, shortened: as §1
# [4] = test system: Ruminococcus gnavus DSM 108212; assay: as above
# Procedure, shortened: as §1
# [5] = test system: Klebsiella aerogenes DSM 30053; assay: fold change of Histamine concentration vs plate DMSO controls (fold change (ratio)); higher = more amine produced, active = hit call of the paper (significant change in both replicates, either direction)
# Procedure, shortened: (§2)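 Extracts of whole anaerobic mGAM cultures were analysed for amines by LC–triple-quadrupole MS with dynamic MRM and external calibration curves, with drift corrected within batch. Four gut strains were grown at 37 °C for 27 h in 80 µL wells with compounds at 20 µM final, sweeteners at 50 µM final. Each value expresses fold change over plate DMSO controls. The average of 2 biological replicates is shown.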
# [6] = test system: Clostridium sporogenes DSM 1664; assay: fold change of Tryptamine concentration vs plate DMSO controls (fold change (ratio)); higher = more amine produced, active = hit call of the paper (significant change in both replicates, either direction)
# Procedure, shortened: as §2
# [7] = test system: Ruminococcus gnavus DSM 108212; assay: as above
# Procedure, shortened: as §2
# Escherichia coli IAI1 [8] = assay: fold change of Putrescine concentration vs plate DMSO controls (fold change (ratio)); higher = more amine produced, active = hit call of the paper (significant change in both replicates, either direction)
# Procedure, shortened: as §2
# [9] = test system: Klebsiella aerogenes DSM 30053; assay: as above
# Procedure, shortened: as §2
# Escherichia coli IAI1 [10] = assay: fold change of Cadaverine concentration vs plate DMSO controls (fold change (ratio)); higher = more amine produced, active = hit call of the paper (significant change in both replicates, either direction)
# Procedure, shortened: as §2
# [11] = test system: Klebsiella aerogenes DSM 30053; assay: as above
# Procedure, shortened: as §2
# [12] = test system: Ruminococcus gnavus DSM 108212; assay: fold change of 2-Phenylethylamine concentration vs plate DMSO controls (fold change (ratio)); higher = more amine produced, active = hit call of the paper (significant change in both replicates, either direction)
# Procedure, shortened: as §2
Compound,growth [1],growth (Escherichia coli IAI1 [2]),growth [3],growth [4],fold change of Histamine concentration [5],fold change of Tryptamine concentration [6],fold change of Tryptamine concentration [7],fold change of Putrescine concentration (Escherichia coli IAI1 [8]),fold change of Putrescine concentration [9],fold change of Cadaverine concentration (Escherichia coli IAI1 [10]),fold change of Cadaverine concentration [11],fold change of 2-Phenylethylamine concentration [12]
COc1ncc(F)c2nc(S(=O)(=O)Nc3c(F)cccc3F)nn12,1.08,0.984,1.08,1.15,0.874 (inactive),1.04 (inactive),0.984 (inactive),1.01 (inactive),0.997 (inactive),0.998 (inactive),1.03 (inactive),0.993 (inactive)
COCC(=O)N(c1c(C)cccc1C)[C@H](C)C(=O)OC,0.945,1.01,1.03,0.974,1 (inactive),1.01 (inactive),1.02 (inactive),1.02 (inactive),0.996 (inactive),0.99 (inactive),1.01 (inactive),1.05 (inactive)
"O=C1C=CC(=O)C=C1 [1,4-Benzoquinone]",0.883,0.868,0.844,0.66,0.996 (inactive),1.02 (inactive),1.18 (inactive),0.967 (inactive),1 (inactive),0.943 (inactive),1.11 (inactive),1.66 (active)
N#Cc1nn(-c2c(Cl)cc(C(F)(F)F)cc2Cl)c(N)c1[S+]([O-])C(F)(F)F (centres undefined) [Fipronil],1.26,1.11,1.1,1.28,0.947 (inactive),1.05 (inactive),1 (inactive),1.03 (inactive),0.981 (inactive),1.01 (inactive),1 (inactive),1.04 (inactive)
N#Cc1c(Cl)c(Cl)c(Cl)c(C#N)c1Cl,0.937,1.02,0.925,0.962,1.03 (inactive),0.995 (inactive),0.853 (inactive),1 (inactive),0.995 (inactive),1.08 (inactive),0.991 (inactive),0.804 (inactive)
Clc1ccc(C(OCCN2CCCCC2)c2ccccc2)cc1 (centres undefined) [Cloperastine hydrochloride],1.14,1.07,1.06,0.788,0.884 (inactive),1.01 (inactive),0.88 (inactive),1.06 (inactive),0.988 (inactive),0.958 (inactive),1.03 (inactive),1 (inactive)
CC(O)(CS(=O)(=O)c1ccc(F)cc1)C(=O)Nc1ccc(C#N)c(C(F)(F)F)c1 (centres undefined) [Bicalutamide],1.06,1.01,1.08,1.15,0.914 (inactive),1.09 (inactive),1.06 (inactive),1.08 (inactive),0.973 (inactive),1.01 (inactive),1.02 (inactive),1.04 (inactive)
CC(COc1ccc(Oc2ccccc2)cc1)Oc1ccccn1 (centres undefined),1.06,0.987,1.01,0.945,1.02 (inactive),1.02 (inactive),1.06 (inactive),1.01 (inactive),1.03 (inactive),1.02 (inactive),1.02 (inactive),1.08 (inactive)
Nc1c([N+](=O)[O-])ccc(Oc2ccccc2)c1Cl,0.859,0.991,0.998,1.03,0.974 (inactive),1.02 (inactive),1.01 (inactive),0.973 (inactive),1.01 (inactive),1.04 (inactive),1.01 (inactive),0.982 (inactive)
OC(Cn1cncn1)(c1ccc(F)cc1)c1ccccc1F (centres undefined),1.15,1.06,1.01,0.99,1.01 (inactive),0.985 (inactive),0.984 (inactive),1.03 (inactive),1.02 (inactive),1.03 (inactive),0.992 (inactive),0.948 (inactive)
CCCCc1c(C)nc(NCC)nc1OS(=O)(=O)N(C)C,0.862,1.04,0.957,0.952,1.03 (inactive),1.06 (inactive),0.959 (inactive),0.985 (inactive),0.995 (inactive),1.01 (inactive),0.998 (inactive),0.996 (inactive)
CC(=O)NC1CCSC1=O (centres undefined) [Citiolone],1.15,0.993,1.07,1,0.819 (inactive),1.05 (inactive),1.17 (inactive),1.02 (inactive),0.93 (inactive),0.99 (inactive),1.06 (inactive),1.31 (inactive)
C[C@@H]1CN([C@H]2CC[C@](C#N)(c3ccc(F)cc3)CC2)CC[C@]1(C(=O)O)c1ccccc1 [Levocabastine hydrochloride],1.17,1.09,1.02,1.07,1.03 (inactive),1.04 (inactive),1 (inactive),1.02 (inactive),1 (inactive),0.916 (inactive),0.999 (inactive),0.949 (inactive)
CN(C)[C@@H]1C(=O)C(C(N)=O)=C(O)[C@@]2(O)C(=O)C3=C(O)c4c(O)cccc4[C@@](C)(O)[C@H]3[C@H](O)[C@@H]12 [Oxytetracycline dihydrate],0.0153,0.133,0.113,0.955,0.0509 (active),0.0182 (active),0.898 (inactive),0.279 (active),0.46 (active),0.113 (active),0.413 (active),0.92 (inactive)
C[C@]12CCC(=O)C(O)=C1CC[C@@H]1[C@@H]2CC[C@]2(C)C(=O)CC[C@@H]12 [Formestane],1.03,0.965,0.974,1.13,1.05 (inactive),0.968 (inactive),1 (inactive),1.02 (inactive),1.01 (inactive),1.01 (inactive),0.981 (inactive),1.03 (inactive)
CCCC1COC(Cn2cncn2)(c2ccc(Cl)cc2Cl)O1 (centres undefined),0.938,1.03,0.987,0.947,0.975 (inactive),1.04 (inactive),1.08 (inactive),0.977 (inactive),0.946 (inactive),0.939 (inactive),0.993 (inactive),1.17 (inactive)
NCCc1c[nH]c2ccc(O)cc12 [Serotonin hydrochloride],0.937,0.985,0.99,0.934,1.1 (inactive),1.02 (inactive),1 (inactive),0.993 (inactive),1.08 (inactive),1.06 (inactive),1.06 (inactive),0.93 (inactive)
CON(C)C(=O)Nc1ccc(Cl)c(Cl)c1,1.07,1.01,1.01,1.07,0.924 (inactive),1.02 (inactive),0.969 (inactive),0.982 (inactive),1.02 (inactive),1.02 (inactive),1 (inactive),0.976 (inactive)
CCC1(C)CC(=O)NC(=O)C1 [Bemegride],1.08,1.06,1.04,0.973,0.98 (inactive),1.04 (inactive),1.03 (inactive),0.985 (inactive),0.981 (inactive),0.986 (inactive),0.991 (inactive),1.03 (inactive)
O=c1[nH]c2ccccc2n1C1CCN(CCCC(c2ccc(F)cc2)c2ccc(F)cc2)CC1 [Pimozide],1.41,0.978,0.99,1.25,1.01 (inactive),0.938 (inactive),0.846 (inactive),0.979 (inactive),1.01 (inactive),0.964 (inactive),0.995 (inactive),0.898 (inactive)
Nc1nc(N)nc(NC2CC2)n1 [Cyromazine],1.07,1.02,1.01,1.03,0.979 (inactive),1.02 (inactive),0.995 (inactive),1.02 (inactive),1.03 (inactive),0.979 (inactive),1 (inactive),1 (inactive)
Fc1ccc(C(OCCN2CCN(CCCc3ccccc3)CC2)c2ccc(F)cc2)cc1,1.09,1,1,0.845,0.974 (inactive),0.97 (inactive),0.638 (active),1.01 (inactive),0.993 (inactive),0.998 (inactive),1 (inactive),0.771 (active)
C[N+]1(C)CCCC(OC(=O)C(O)(c2ccccc2)c2ccccc2)C1 (centres undefined) [Mepenzolate bromide],0.917,0.957,1.02,0.882,0.962 (inactive),1 (inactive),1.03 (inactive),0.871 (inactive),1.02 (inactive),1.03 (inactive),1.01 (inactive),1.02 (inactive)
Oc1ccc(Cc2ccc(O)cc2)cc1 [Bisphenol F],0.945,1.12,0.989,1.03,1.06 (inactive),1.11 (inactive),1.15 (inactive),1.04 (inactive),0.986 (inactive),1.03 (inactive),1.09 (inactive),1.48 (inactive)
CN(C)C(CSS(=O)(=O)O)CSS(=O)(=O)O,1.11,0.998,0.99,0.931,1.01 (inactive),0.933 (inactive),1.02 (inactive),1.04 (inactive),0.999 (inactive),1.02 (inactive),0.988 (inactive),0.987 (inactive)
CCC1(CC)C(=O)C=CNC1=O [Pyrithyldione],0.889,0.977,1.04,0.877,1.03 (inactive),0.966 (inactive),1.02 (inactive),1.01 (inactive),1.03 (inactive),1 (inactive),1.02 (inactive),0.996 (inactive)
CC[C@H]1CCC[C@H](O[C@H]2CC[C@H](N(C)C)[C@@H](C)O2)[C@@H](C)C(=O)C2=C[C@@H]3[C@@H](C=C(C)[C@@H]4C[C@@H](O[C@@H]5O[C@@H](C)[C@H](OC)[C@@H](OC)[C@H]5OC)C[C@@H]34)[C@@H]2CC(=O)O1.CC[C@H]1CCC[C@H](O[C@H]2CC[C@H](N(C)C)[C@@H](C)O2)[C@@H](C)C(=O)C2=C[C@H]3[C@@H]4C[C@H](O[C@@H]5O[C@@H](C)[C@H](OC)[C@@H](OC)[C@H]5OC)C[C@H]4C=C[C@H]3C2CC(=O)O1,1.03,0.983,1.01,0.919,0.93 (inactive),0.96 (inactive),0.984 (inactive),1.02 (inactive),0.991 (inactive),1.01 (inactive),0.992 (inactive),0.982 (inactive)

# From the supplement of paper PMC12494721
